Among all 420,000 compounds or so, about 64,000 (15%) were called active. Another 27% or so got no clear call; they are omitted. Only a sample is shown. Unmarked numbers belong to inactive results. The call rests on the fitted dose curve; in most records, active means well fitted inhibition curve with a large enough effect; inconclusive means small, poorly fitted or top-dose-only effect; inactive means flat fitted curve, though single readings scatter. Peptide text beside a SMILES is read from it.
Assay: qHTS for Inhibitors of human tyrosyl-DNA phosphodiesterase 1 (TDP1): qHTS in cells in absence of CPT; further: nearly all actives have a fitted effect of over 55% in size
Conditions: DT40 Tdp1-/- hTDP1 cells, no CPT, ATP luminescence, 48 h; activity change, negative = growth inhibition: at 46.2 µM (top of the series)
In short: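 Luminescent ATP content (CellTiter-Glo) served as the growth readout. Knockout chicken DT40 cells expressing human TDP1 were exposed to compounds without camptothecin for a minimum 48 hr at 37 °C.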
On the % scale 0 is the no-effect control and ±100 the full control effect; potency means the concentration at half of the fitted maximal effect.

Row | SMILES | activity change, negative = growth inhibition [%] | Potency
1 | COC(=O)[C@@H]1C[C@@]2(O)[C@@H](O)[C@@H](O)[C@@H](O)C[C@H]2N1Cc1ccc(C)s1 | -22.7 | –
2 | O=C(CCl)Nc1cccc(CP(=O)(c2ccccc2)c2ccccc2)c1 | – | 2.59 µM (active)
3 | O=C(CCS(=O)(=O)c1cc(Br)cc2c1N(C(=O)C1CC1)CC2)Nc1ccc(Br)cc1F | -11.8 | –
4 | O=C(Nc1ccc(Cl)cc1)c1csc([C@H]2C[C@H](O)[C@@H](CO)O2)n1 | -24.7 | –
5 | CCN(CC)CCCC(C)Nc1ccnc2cc(Cl)ccc12 (centres undefined) | – | 0.794 µM (active)
6 | Cc1ccc(S(=O)(=O)N2CCOCC2)cc1C(=O)NC(=S)N(Cc1ccccc1)C(C)C | -7.61 | –
7 | Cc1[nH]c2c(C(=O)N3CCCC(CCC(=O)NCc4ccccc4F)C3)cccc2c1C (centres undefined) | – | 20.6 µM (active)
8 | O=c1[nH]c(-c2ccccc2)c(-c2ccccc2)[nH]1 | -27.8 | –
9 | O=C(/C=C/c1ccccc1[N+](=O)[O-])OCC(=O)N1CCCC1 | 18.5 | –
10 | O=C(NCC(=O)N1CCCC(C(F)(F)F)C1)c1ccccc1F (centres undefined) | -11.8 | –
11 | O=C(Cn1nc(CNc2ccc(Cl)cc2)[n+]2c1CCCCC2)c1ccc(Cl)cc1 | – | 23.1 µM (active)
12 | C(=Nc1ccc(/C=C/c2ccnc3ccccc23)cc1)Nc1ccc(/C=C/c2ccnc3ccccc23)cc1 | – | 8.91 µM (active)
13 | Cc1ccc(NC(=O)CSc2nc3c([nH]c4ccccc43)c(=O)n2-c2ccccc2)cc1Cl | – | 23.1 µM (active)
14 | O=S(=O)(c1ccc(Br)cc1)N1CCC(c2nc3ccccc3[nH]2)CC1 | – | 20.6 µM (active)
15 | COc1cccc(/C=N\NC(=O)C2=NNC(=O)C2C)c1O (centres undefined) | – | 23.1 µM (active)
16 | COc1ccc(NC(=O)CC2SC(N3CCCCC3)=NC2=O)cc1OC (centres undefined) | 3.8 | –
17 | CC(C)C[C@@H](NC(=O)[C@H]1CCCN1C(=O)Cc1ccccc1)C(N)=O (HELM PEPTIDE1{[O=C(Cc1ccccc1)[*:2]].[dP].[dL].[am]}$$$$V2.0) | 6.33 | –
18 | COc1cc(Nc2nc(-c3ccc(OC)c(OC)c3)nc3ccccc23)cc(OC)c1 | – | 2.06 µM (active)
19 | Cc1cc(OCc2cc(C(=O)NCc3cc(C(C)C)no3)no2)cc(C)c1Cl | -12.7 | –
20 | COc1ccc(C(=O)CSc2nc(C)cc(C)n2)cc1[N+](=O)[O-] | -27.1 | –
21 | CC(=O)N/C(=C/c1ccc(OC(F)F)cc1)C(=O)O | -7.71 | –
22 | C=CCn1c(=O)n(C)c2c(=O)n(C)c(=O)n(C)c21 | -9.27 | –

Row | SMILES | activity change, negative = growth inhibition [%] | Potency
23 | CC1CN(CCOc2ccccc2[N+](=O)[O-])CC(C)O1 (centres undefined) | -23.7 | –
24 | O=C(NCC(O)c1nc2ccccc2[nH]1)c1ccc(Br)cc1 (centres undefined) | -3.34 | –
25 | O=C(Nc1ccccc1-c1nnn(CC(=O)N2CCN(c3ccccc3)CC2)n1)c1cccs1 | – | 23.1 µM (active)
26 | Cc1cccc(C)c1NC(=O)CSc1ccc([N+](=O)[O-])cn1 | -3.38 | –
27 | COc1ccc(N)cc1NC(=O)CN1CCOCC1 | -2.03 | –
28 | Cc1ccc(S(=O)(=O)c2cc3c(=O)n4cccc(C)c4nc3n(CCc3ccccc3)c2=N)cc1C | -1.1 | –
29 | COC(=O)CN(c1nc(C)c(Cl)c(OC)n1)S(=O)(=O)c1ccc(C)cc1 | -18.2 | –
30 | Cc1ccc(NS(=O)(=O)c2cccs2)cc1S(=O)(=O)N1CCCCCC1 | -28.3 | –
31 | COc1ccc(-c2nc(CS(=O)CC(=O)NCc3cccnc3)c(C)o2)cc1OC (centres undefined) | -1 | –
32 | COc1ccc(-c2cc(C(F)(F)F)nc(SCC(=O)Nc3ccc4c(c3)OCO4)n2)cc1OC | 0.966 | –
33 | COc1ccc(C(=O)OC(C)C(=O)NC2CCCC2)cc1S(=O)(=O)N1CCOCC1 (centres undefined) | 13.3 | –
34 | Cc1cccc(NC(=O)C(C)SCc2ccccc2)c1 (centres undefined) | -1.64 | –
35 | CSc1cccc(NC(=O)CSc2ccccc2)c1 | -17.1 | –
36 | O=C(NCc1ccccc1)C(c1ccc(F)cc1)N1CCN(C(=O)C2CCCO2)CC1 (centres undefined) | -3.25 | –
37 | COCCNC(=O)c1ccc(Cn2c(SCC(=O)NCC3CCCO3)nc3ccc(Br)cc3c2=O)cc1 (centres undefined) | 2.84 | –
38 | COc1ccc(-n2cnnc2SCC(=O)Nc2cccc(S(N)(=O)=O)c2)cc1 | 4.46 | –
39 | Cc1nc2ccccc2c(=O)n1-c1ccc(NS(=O)(=O)c2ccc(F)cc2F)cc1 | -14.2 | –
40 | O=C(CSc1nnnn1C1CCCC1)N1CCCCC1 | -4.85 | –
41 | C[C@H]1CN([C@@H](C)CO)C(=O)CCCn2cc(nn2)CO[C@@H]1CN(C)S(=O)(=O)c1cccs1 | -1.39 | –
42 | CCOc1ccc(OCCSc2nc3ccccc3n2CC(=O)O)cc1 | -18.2 | –
43 | Cc1ccc2c(c1)N(CCCC(=O)NCc1cccnc1)C(=O)CO2 | 1.85 | –
44 | CCOc1ccc(/C=C(\C#N)c2nc3ccccc3c(=O)[nH]2)cc1OC | -28 | –

Row | SMILES | activity change, negative = growth inhibition [%] | Potency
45 | COc1cc(CC(=O)Nc2nc(-c3ccc(F)c(F)c3)cs2)cc(OC)c1OC | – | 5.8 µM (active)
46 | CC1CCCC(C)N1/N=C/c1ccccc1OC(F)F (centres undefined) | -23.5 | –
47 | CC(NC(=O)COc1ccccc1)C(=O)NC1=NCCS1 (centres undefined) | -4.39 | –
48 | CC(C)CNC(=S)NNC(=O)c1nn(C)cc1Cl | -16.3 | –
49 | O=C(NCCCN1CCOCC1)c1cnn2c(-c3ccccc3)cc(-c3ccccc3)nc12 | – | 20.6 µM (active)
50 | CN(C)C(=O)N1CCNCC1 | 1.26 | –
51 | CCc1ccc(N(CC(=O)Nc2sc3c(c2C(=O)OC)CCCC3)S(C)(=O)=O)cc1 | – | 23.1 µM (active)
52 | O=C(c1c(F)cccc1Cl)N1CCN(c2ccccn2)CC1 | -13.2 | –
53 | O=C(COC(=O)c1cccnc1Cl)NC(=O)NC1CCCCC1 | -9.72 | –
54 | CC1(C)CC(=O)c2cc(C(=O)NCc3ccccc3)c(=O)[nH]c2C1 | -21.1 | –
55 | COc1cccc(CCNC(=O)c2cccc(NC(=O)C3=C(C)OCCS3)c2)c1 | -62.7 | –
56 | Cc1c(C(=O)N(Cc2ccccc2)Cc2cccnc2)cnn1-c1ccc(F)cc1 | -12.2 | –
57 | O=C(CSc1ccc2nnc(-c3ccccc3)n2n1)N1CCCc2ccccc21 | -28 | –
58 | COc1cccc(CNC(=O)CCN2C(=S)NC(C)(C)CC2C)c1 (centres undefined) | 12.4 | –
59 | COc1ccc(F)c(CN2CCC3(CCC(CNC(=O)c4ccn(C)n4)O3)CC2)c1 (centres undefined) | -14.8 | –
60 | CC(C)NC(=S)Nc1cccc2cnccc12 | 2.15 | –
61 | CN(C)C1CN(Cc2cn(Cc3ccccc3)nn2)S(=O)(=O)C1 (centres undefined) | -19.1 | –
62 | Cc1cccc(C(=O)N2CCC(c3nc4ccccc4s3)CC2)c1 | -23.4 | –
63 | COc1cc2c(cc1OC)C(c1ccccc1Br)NC(=O)C2 (centres undefined) | 7.95 | –
64 | O=C(CN1CCOCC1)Nc1c2c(nc3c1CCC3)CCC2 | -10.9 | –

Reference: PubChem BioAssay AID686978 (National Center for Advancing Translational Sciences (NCATS), 2013)
